Source: PubChem BioAssay AID1159580 (chemical genetic matrix, 2015)
“And” between values parts separate entries of the source, which are not always exact repeats. Equal entries are not always repeated. About 2,000 (36%) of roughly 5,500 compounds were called active. Roughly 18% stayed inconclusive and do not appear here. Rule as the data show it: active = normalized growth mostly below about 0.91 (no sharp cut-off); inconclusive = no clear call, values can overlap the other calls; inactive = mostly above about 0.92. This is one part of the list.

Assay: chemical genetic growth profiling, strain panel (AID 1159580);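 also: tested at 20 µM; growth read once vehicle control cultures reached saturation at 30 °C; 1 = growth at the plate median or of vehicle wells; lower values mean less growth of the strain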
Conditions: S. cerevisiae deletion strains, growth OD

Measured: normalized growth

Cc1c(O)c(O)cc2c1CC=C1[C@@]2(C)CC[C@@]2(C)C3C[C@](C)(C(=O)O)CC[C@]3(C)CC[C@]12C (stereo partly drawn)
active: locus YAL021C, strain ccr4, active compounds read low 0.711 | locus YAL026C, strain drs2, active compounds read low 0.422 | locus YAL030W, strain snc1, active compounds read low 0.541 | locus YBL061C, strain skt5, active compounds read low 0.533 | locus YBR009C, strain hhf1, active compounds read low 0.265 | locus YBR023C, strain chs3, active compounds read low 0.471 | locus YBR171W, strain sec66, active compounds read low 0.842 | locus YBR231C, strain swc5, active compounds read low 0.326 | locus YBR279W, strain paf1, active compounds read low 0.41 | locus YCL011C, strain gbp2, active compounds read low 0.377 | locus YCL016C, strain dcc1, active compounds read low 0.571 | locus YCL061C, strain MRC1, active compounds read low 0.635 | locus YCL069W, strain vba3, active compounds read low 0.668 | locus YCR088W, strain abp1, active compounds read low 0.738 | locus YDL005C, strain med2, active compounds read low 0.413 | locus YDL040C, strain nat1, active compounds read low 0.738 | locus YDL192W, strain arf1, active compounds read low 0.889 | locus YDR001C, strain nth1, active compounds read low 0.766 | locus YDR069C, strain doa4, active compounds read low 0.459 | locus YDR137W, strain rgp1, active compounds read low 0.269 | locus YDR159W, strain sac3, active compounds read low 0.465 | locus YDR162C, strain NBP2, active compounds read low 0.803 | locus YDR195W, strain ref2 0.548 | locus YDR297W, strain sur2, active compounds read low 0.479 | locus YDR318W, strain mcm21, active compounds read low 0.917 | locus YDR334W, strain swr1, active compounds read low 0.338 | locus YDR335W, strain msn5, active compounds read low 0.698 | locus YDR392W, strain spt3, active compounds read low 0.125 | locus YEL003W, strain gim4, active compounds read low 0.416 | locus YEL037C, strain rad23, active compounds read low 0.71 | locus YEL061C, strain CIN8 (second series), active compounds read low 0.701 | locus YEL061C, strain CIN8, active compounds read low 0.906 | locus YER015W, strain faa2, active compounds read low 0.491 | locus YER016W, strain bim1, active compounds read low 0.612 | locus YER111C, strain swi4, active compounds read low 0.581 | locus YER155C, strain BEM2 (second series), active compounds read low 0.348 | locus YER155C, strain BEM2, active compounds read low 0.767 | locus YFR010W, strain ubp6, active compounds read low 0.561 | locus YGL167C, strain pmr1, active compounds read low 0.738 | locus YGL173C, strain kem1, active compounds read low 0.31 | locus YGL227W, strain vid30, active compounds read low 0.854 | locus YGL240W, strain doc1, active compounds read low 0.605 | locus YGL248W, strain PDE1, active compounds read low 0.845 | locus YGL253W, strain hxk2, active compounds read low 0.37 | locus YHR013C, strain ard1, active compounds read low 0.203 | locus YHR027C, strain rpn1, active compounds read low 0.45 | locus YHR129C, strain ARP1, active compounds read low 0.838 | locus YHR142W, strain chs7, active compounds read low 0.387 | locus YIL066C, strain RNR3, active compounds read low 0.801 | locus YJL092W, strain hpr5, active compounds read low 0.686 | locus YJL095W, strain BCK1 (second series), active compounds read low 0.405 | locus YJL095W, strain BCK1, active compounds read low 0.784 and 0.865 | locus YJL115W, strain asf1, active compounds read low 0.741 | locus YJL129C, strain trk1, active compounds read low 0.482 | locus YJL154C, strain vps35, active compounds read low 0.689 | locus YJL164C, strain tpk1, active compounds read low 0.289 | locus YJL166W, strain qcr8, active compounds read low 0.233 | locus YJL187C, strain SWE1, active compounds read low 0.457 | locus YKL068W, active compounds read low 0.941 | locus YKL085W, strain MDH1 (second series), active compounds read low 0.919 | locus YKL085W, strain MDH1, active compounds read low 0.919 | locus YKL160W, strain elf1, active compounds read low 0.386 | locus YKR001C, strain vps1, active compounds read low 0.728 | locus YKR026C, strain gcn3, active compounds read low 0.804 | locus YKR091W, strain srl3, active compounds read low 0.8 | locus YLL001W, strain dnm1, active compounds read low 0.617 | locus YLL026W, active compounds read low 0.496 | locus YLL041C, strain sdh2, active compounds read low 0.645 | locus YLR027C, strain aat2, active compounds read low 0.433 | locus YLR039C, strain RIC1, active compounds read low 0.616 | locus YLR113W, strain HOG1, active compounds read low 0.651 | locus YLR221C, strain rsa3, active compounds read low 0.4 | locus YLR258W, strain gsy2, active compounds read low 0.398 | locus YLR262C, strain YPT6 (second series), active compounds read low 0.186 | locus YLR320W, strain mms22, active compounds read low 0.221 | locus YLR330W, strain CHS5, active compounds read low 0.877 | locus YLR342W, strain FKS1, active compounds read low 0.561 | locus YLR357W, strain rsc2, active compounds read low 0.657 | locus YLR370C, strain arc18, active compounds read low 0.63 | locus YLR384C, strain iki3, active compounds read low 0.885 | locus YLR418C, strain cdc73, active compounds read low 0.645 | locus YML120C, strain ndi1, active compounds read low 0.568 | locus YMR058W, strain fet3, active compounds read low 0.0953 | locus YMR125W, strain sto1, active compounds read low 0.483 | locus YMR129W, active compounds read low 0.764 | locus YMR205C, strain PFK2, active compounds read low 0.364 | locus YMR231W, strain pep5, active compounds read low 0.361 | locus YNL071W, strain lat1, active compounds read low 0.0934 | locus YNL209W, strain ssb2, active compounds read low 0.376 | locus YNL248C, strain rpa49, active compounds read low 0.741 | locus YNL307C, strain MCK1, active compounds read low 0.822 | locus YNR049C, strain mso1, active compounds read low 0.72 | locus YOR001W, strain rrp6, active compounds read low 0.683 | locus YOR070C, strain gyp1, active compounds read low 0.393 | locus YOR080W, strain dia2, active compounds read low 0.697 | locus YOR083W, strain WHI5, active compounds read low 0.656 | locus YOR106W, strain vam3, active compounds read low 0.331 | locus YOR184W, strain ser1, active compounds read low 0.812 | locus YOR265W, strain rbl2, active compounds read low 0.479 | locus YOR270C, strain vph1, active compounds read low 0.273 | locus YOR290C, strain snf2, active compounds read low 0.434 | locus YPL051W, strain arl3, active compounds read low 0.248 | locus YPL055C, strain LGE1, active compounds read low 0.755 | locus YPL078C, strain atp4, active compounds read low 0.62 | locus YPL106C, strain sse1, active compounds read low 0.507 | locus YPL240C, strain hsp82, active compounds read low 0.417
inactive: locus YBR021W, strain FUR4, active compounds read low 1 | locus YBR229C, strain ROT2, active compounds read low 0.966 | locus YCL029C, strain bik1, active compounds read low 0.947 | locus YDL035C, strain GPR1, active compounds read low 0.872 | locus YDL074C, strain BRE1, active compounds read low 0.797 | locus YDL101C, strain DUN1, active compounds read low 0.924 | locus YDL185W, strain tfp1, active compounds read low 1.01 | locus YDR101C, strain arx1, active compounds read low 0.962 | locus YDR150W, strain NUM1, active compounds read low 0.959 | locus YDR388W, active compounds read low 0.962 | locus YDR502C, strain sam2, active compounds read low 0.929 | locus YER110C, active compounds read low 1 | locus YER167W, strain BCK2, active compounds read low 0.921 | locus YGL078C, strain dbp3, active compounds read low 0.977 | locus YGL086W, strain mad1, active compounds read low 0.936 | locus YGR135W, strain pre9, active compounds read low 0.936 | locus YGR252W, strain gcn5, active compounds read low 0.873 | locus YHR030C, strain SLT2, active compounds read low 0.947 and 0.918 | locus YHR079C, strain IRE1 (second series), active compounds read low 0.976 | locus YHR079C, strain IRE1, active compounds read low 0.945 | locus YHR094C, strain hxt1, active compounds read low 0.988 | locus YHR200W, strain rpn10, active compounds read low 0.964 | locus YIL073C, strain SPO22, active compounds read low 0.863 | locus YIL125W, strain kgd1, active compounds read low 0.942 | locus YIR030C, strain dcg1, active compounds read low 0.958 | locus YJL134W, strain LCB3, active compounds read low 0.967 | locus YJL168C, strain set2, active compounds read low 0.979 | locus YJL187C, strain SWE1 (second series), active compounds read low 0.897 | locus YJR043C, strain POL32, active compounds read low 0.914 | locus YJR066W, strain TOR1, active compounds read low 0.901 | locus YKL009W, strain mrt4, active compounds read low 0.986 | locus YLR058C, strain SHM2, active compounds read low 0.894 | locus YLR102C, strain apc9, active compounds read low 0.984 | locus YLR262C, strain YPT6, active compounds read low 0.609 | locus YLR268W, strain sec22, active compounds read low 0.891 | locus YLR342W, strain FKS1 (second series), active compounds read low 0.868 | locus YLR371W, strain rom2, active compounds read low 0.912 | locus YML016C, strain PPZ1, active compounds read low 0.927 | locus YML032C, strain rad52, active compounds read low 0.96 | locus YML124C, strain tub3, active compounds read low 0.971 | locus YMR078C, strain ctf18, active compounds read low 0.984 | locus YMR223W, strain ubp8, active compounds read low 0.906 | locus YMR307W, strain GAS1, active compounds read low 0.782 | locus YNL067W, strain RPL9B, active compounds read low 0.918 | locus YNL183C, strain NPR1, active compounds read low 0.837 | locus YNL233W, strain BNI4, active compounds read low 0.873 | locus YNL250W, strain rad50, active compounds read low 0.972 | locus YNL271C, strain bni1, active compounds read low 0.991 | locus YNL298W, strain CLA4, active compounds read low 1.01 | locus YNL322C, strain KRE1 (second series), active compounds read low 0.935 | locus YNL322C, strain KRE1, active compounds read low 0.937 | locus YNR052C, strain pop2, active compounds read low 0.977 | locus YOL012C, strain htz1 0.648 | locus YOL147C, strain pex11, active compounds read low 0.976 | locus YOR061W, strain CKA2, active compounds read low 0.934 | locus YOR069W, strain VPS5, active compounds read low 0.945 | locus YOR136W, strain idh2, active compounds read low 1 | locus YOR144C, strain elg1, active compounds read low 0.977 | locus YOR231W, strain MKK1, active compounds read low 0.917 | locus YOR316C, strain cot1, active compounds read low 0.981 | locus YPL241C, strain CIN2, active compounds read low 0.96 | locus YPL256C, strain CLN2, active compounds read low 0.856 | locus YPR119W, strain clb2, active compounds read low 0.979 | locus YPR141C, strain kar3, active compounds read low 0.956 | locus YPR163C, strain tif3, active compounds read low 0.924 | locus YPR167C, strain met16, active compounds read low 0.948 | strain wtn01, active compounds read low 0.93
